# Experimental data: the supplement of paper PMC9925115
# Structures can show the parent of a compound that is named as a salt. ± gives the uncertainty stated by the source.
# How the values were obtained:
# FLX1 = test: cell viability z-score within plate (CellTiter-Glo), mean of 3 biological replicates; higher = higher viability relative to plate (less growth inhibition); conditions: 2 µM; time (hr): 120
# Description: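 FLX1 fibrolamellar carcinoma cells (DNAJB1-PRKACA fusion), 600 cells/well in 384-well plates, treated with a Selleck kinase inhibitor library (L1200) at 2 uM for 5 days (120 hr); viability by CellTiter-Glo. A z-score was computed within each plate and averaged over three biological replicates.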
# [1] = tested on: FLX1 + dox-induced PRKAR1A G325D; test: difference in log2 fold change of viability vs plate median (dox-induced PRKAR1A G325D minus uninduced); higher = compound less effective when PKA is inhibited; conditions: concentration: not stated (2 or 5 uM); 5 days
# Description: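 For each plate a log2 fold change vs the plate median was derived, and the values without dox were subtracted from those with dox, averaged over three biological replicates.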
Compound,cell viability z-score within plate (FLX1),difference in log2 fold change of viability [1]
Cc1[nH]c(/C=C2\C(=O)Nc3ccc(S(=O)(=O)Cc4c(Cl)cccc4Cl)cc32)c(C)c1C(=O)N1CCC[C@@H]1CN1CCCC1,0.00363 ± 0.67,-0.266
O=C(NCc1cccc(O)c1)Nc1nc(-c2ccncc2)cs1,0.289 ± 0.42,-0.0799
"CN1CCN(c2ccc3nc(-c4c(N)c5c(F)cccc5[nH]c4=O)[nH]c3c2)CC1 [Dovitinib (TKI-258, CHIR-258)]",0.442 ± 0.46,0.0764
O=C(c1ccc(/C=C/c2n[nH]c3ccccc23)cc1)N1CCNCC1,0.449 ± 0.26,-0.0816
CC1=C(C(=O)Nc2cc3cn[nH]c3cc2F)C(c2ccc(C(F)(F)F)cc2)CC(=O)N1 (stereo unspecified),1.02 ± 0.74,0.418
C=CC(=O)N1CCC[C@@H](n2nc(-c3ccc(Oc4ccccc4)cc3)c3c(N)ncnc32)C1,0.337 ± 0.4,-2.14
CCCCCCCCc1ccc(CCC(N)(CO)CO)cc1 [Fingolimod (FTY720) HCl],0.096 ± 0.62,0.301
"Cc1cc(Nc2cc(N3CCN(C)CC3)nc(Sc3ccc(NC(=O)C4CC4)cc3)n2)n[nH]1 [Tozasertib (VX-680, MK-0457)]",0.324 ± 0.42,-0.00164
CS(=O)(=O)N1CCc2c(-c3cnc(N)nc3)nc(N3CCOCC3)nc21,0.617 ± 0.29,0.207
CCc1nc(-c2cccc(C)c2)c(-c2ccnc(NC(=O)c3ccccc3)c2)s1,0.996 ± 0.36,0.387
Cc1cnc(Nc2ccc(N3CCN(C)CC3)cc2)nc1Nc1cccc(S(=O)(=O)NC(C)(C)C)c1,0.0181 ± 0.39,-0.303
CCCS(=O)(=O)Nc1ccc(F)c(C(=O)c2c[nH]c3ncc(Cl)cc23)c1F,0.17 ± 0.093,0.333
C=CC(=O)Nc1cccc(Nc2nc(Nc3ccc(Oc4ccnc(C(=O)NC)c4)cc3)ncc2F)c1,0.519 ± 0.21,-0.452
CO[C@H]1C[C@@H]2CC[C@@H](C)[C@@](O)(O2)C(=O)C(=O)N2CCCC[C@H]2C(=O)O[C@H]([C@H](C)C[C@@H]2CC[C@@H](OCCO)[C@H](OC)C2)CC(=O)[C@H](C)/C=C(\C)[C@@H](O)[C@@H](OC)C(=O)[C@H](C)C[C@H](C)/C=C/C=C/C=C/1C [Everolimus (RAD001)],-0.497 ± 1.1,-1.32
S=C(NCc1ccc2c(c1)OCO2)N1CCN(c2ncnc3c2oc2ccccc23)CC1 [Amuvatinib (MP-470)],-0.826 ± 0.77,0.22
CCS(=O)(=O)Nc1ccc2c(c1)/C(=C(/Nc1ccc(CN3CCCCC3)cc1)c1ccccc1)C(=O)N2 [Hesperadin],-2.01 ± 0.23,-0.105
Cn1cc(-c2ccc3nnc(C(F)(F)c4ccc5ncccc5c4)n3n2)cn1,-0.299 ± 0.51,0.158
C[C@@H](Oc1cc(-c2cnn(C3CCNCC3)c2)cnc1N)c1c(Cl)ccc(F)c1Cl,0.281 ± 0.54,-0.703
Cc1ccc(NC(=O)c2cccc(C(C)(C)C#N)c2)cc1Nc1ccc2ncn(C)c(=O)c2c1,-1.84 ± 0.14,0.173
CC(C)(C)c1cc(/C=C(\C#N)C(N)=S)cc(C(C)(C)C)c1O [Tyrphostin AG 879],0.585 ± 0.3,0.264
COc1ccc(-c2ccc3c(N4CCOCC4)nc(N4C[C@@H](C)O[C@@H](C)C4)nc3n2)cc1CO,0.495 ± 0.19,0.463
"CO[C@H]1C[C@@H]2CC[C@@H](C)[C@@](O)(O2)C(=O)C(=O)N2CCCC[C@H]2C(=O)O[C@H]([C@H](C)C[C@@H]2CC[C@@H](OP(C)(C)=O)[C@H](OC)C2)CC(=O)[C@H](C)/C=C(\C)[C@@H](O)[C@@H](OC)C(=O)[C@H](C)C[C@H](C)/C=C/C=C/C=C/1C [Ridaforolimus (Deforolimus, MK-8669)]",-0.102 ± 0.36,0.419
CC(C)(C)c1nc(-c2cccc(NS(=O)(=O)c3c(F)cccc3F)c2F)c(-c2ccnc(N)n2)s1,0.0787 ± 0.036,0.264
O=C(Nc1ccc(-c2ccnc(Nc3ccc(N4CCOCC4)cc3)n2)cc1)C1CCCN1 (stereo unspecified),0.342 ± 0.56,0.201
C[S+]([O-])c1ccc(-c2nc(-c3ccc(F)cc3)c(-c3ccncc3)[nH]2)cc1 (stereo unspecified),-1.58 ± 1.1,-0.00802
CNC(=O)c1cc(Oc2ccc(NC(=O)Nc3ccc(Cl)c(C(F)(F)F)c3)c(F)c2)ccn1 [Regorafenib (BAY 73-4506)],2 ± 0.81,-0.347
O=C1NC(=O)[C@@H](c2cn3c4c(cccc24)CCC3)[C@@H]1c1c[nH]c2ccccc12 [Tivantinib (ARQ 197)],-1.26 ± 0.51,0.768
CO[C@H]1C[C@@H]2CC[C@@H](C)[C@@](O)(O2)C(=O)C(=O)N2CCCC[C@H]2C(=O)O[C@H]([C@H](C)C[C@@H]2CC[C@@H](O)[C@H](OC)C2)CC(=O)[C@H](C)/C=C(\C)[C@@H](O)[C@@H](OC)C(=O)[C@H](C)C[C@H](C)/C=C/C=C/C=C/1C [Rapamycin (Sirolimus)],0.422 ± 0.17,-0.339
